Data from PubChem BioAssay (NCATS).
Records with an inconclusive call do not appear. A call without a number means that no potency is given here. Active and inactive are the calls of the source. The call rests on the fitted dose curve; in most records, active means well fitted curve in the direction sought with a large enough effect; inconclusive means small, poorly fitted or top-dose-only effect, or another doubt; inactive means no such curve, though single readings can be large; an effect the other way counts as inactive or inconclusive.

How the values were obtained:
[1] = P-glycoprotein substrates identified in KB-3-1 adenocarcinoma cell line, qHTS therapeutic library screen (AID 1346986); details: KB-3-1 parental cells viability, CellTiter-Glo, 72 h; series mostly up to 44.5 µM; further: nearly all actives have a fitted effect of over 60% in size
In short: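 Using luminescence to quantify ATP, parental and P-gp-overexpressing KB cells were compared after 72 h compound titration. KB-8-5-11 was also run with the P-gp inhibitor tariquidar.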

[2] = P-glycoprotein substrates identified in KB-8-5-11 adenocarcinoma cell line, qHTS therapeutic library screen (AID 1346987); details: KB-8-5-11 (P-gp overexpressing) viability, CellTiter-Glo, 72 h; series mostly up to 44.5 µM; further: nearly all actives have a fitted effect of over 65% in size
In short: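 In this qHTS, P-gp-rich KB-8-5-11 cells received library compounds across a concentration range. Viability was quantified by luminescence after 72 h at 37 degree C.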

SMILES: COC1OC(=O)C2=C1C1(C)CCCC(C)(C)C1CC2O (stereo not given)
- Potency [1]: inactive
- Potency [2]: inactive

SMILES: CC1=COC(OC2OC(CO)C(O)C(O)C2O)C2C(CO)CC(OC(=O)/C=C/c3ccc(O)cc3)C12 (stereo not given)
- Potency [1]: inactive
- Potency [2]: inactive

SMILES: C=CC(C)(O)C1CC2C3(C)CCCC(C)(C)C3C(O)C(O)C2(C)O1 (stereo not given)
- Potency [1]: inactive
- Potency [2]: inactive

SMILES: COc1ccnc2[nH]cc(C(=O)C(=O)N3CCN(C(=O)c4ccccc4)CC3C)c12 (stereo not given)
- Potency [1]: inactive
- Potency [2]: inactive

SMILES: CC1=C(CO)C2(C)CCCC(C)(C)C2C(O)C1O (stereo not given)
- Potency [1]: inactive
- Potency [2]: inactive
